Composite z-score and z-score data for five compounds are collected here from PubChem BioAssay.

Calls of active or inactive are those of the source. Unless noted, how the calls were made is not given here.

Assay [1] relates to Wnt5a (protein binding on small-molecule microarray). In words: Wnt5a binders on small-molecule microarray, primary screen, biophysical, 635/667 nm fluorescence (AID 1142).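 Further: fluorescence read at 667 nm with signal to noise per printed feature.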 Conditions: 635 nm fluorescence, higher = more signal.
Assay [2] in a line: cell viability in Huh7 cells, primary screen, cytotoxicity control for HCV replication inhibitor project, CellTiter-Glo luminescence, basal, 48 h (AID 1143).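 Further: Huh7 hepatoma cells carrying a hepatitis C replication reporter with no stimulus; test concentration not given here.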 Conditions: Huh7 HCV replicon, higher = more signal, called active from +8 up or from −8 down.
A short description of assay [3]: P. aeruginosa biofilm formation inhibitors, primary screen, PAO1 strain, BacTiter-Glo luminescence, LB-PBS (AID 1144). Conditions: 12 h, higher = more signal.
Assay [4] is described as follows: CREB reporter modulators without forskolin, primary screen, cell-based, PC12, CRE-LacZ reporter, unstimulated (AID 1145). Conditions: no forskolin, luminescence, 4.5 h, higher = more signal, called active from +8 up or from −8 down.
Assay [5] in a line: CREB reporter modulators under forskolin, primary screen, cell-based, PC12, CRE-LacZ reporter, forskolin-stimulated (AID 1146).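 Further: PC12 cells with 6xCRE LacZ reporter stimulated by forskolin 10 µM; beta-galactosidase reporter signal reflecting CREB driven transcription.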 The settings on record: luminescence, 4.5 h, higher = more signal, called active from +8 up or from −8 down.
Assay [6] concerns the target Streptavidin (Streptomyces avidinii) (UniProt P22629). Briefly: streptavidin binders on small-molecule microarray, primary screen, artefact control for SMM compound annotation, biophysical, 635/667 nm fluorescence (AID 1147).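 Further: signal reflects streptavidin binding to arrayed compounds as a control protein.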 The settings on record: streptavidin binding, higher = more signal.
The nature of assay [7]: small-molecule binders of probe aInhba, primary screen, biochemical, small-molecule microarray, 635/667 nm fluorescence (AID 1148).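 Further: score merges 667nm spot fluorescence with signal-to-noise for antibody binding to printed compounds.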 The settings on record: higher = more signal.
The target in assay [8] is Torsin-1A (Homo sapiens) (UniProt O14656). Briefly: torsin A binders from cell lysate, primary screen, small-molecule microarray, wild-type, 635/667 nm (AID 1149). Conditions: COS7 hTOR1A-WT lysate, 635 nm fluorescence, higher = more signal.
Torsin-1A (Homo sapiens), sequence (O14656 whole entry, looked up): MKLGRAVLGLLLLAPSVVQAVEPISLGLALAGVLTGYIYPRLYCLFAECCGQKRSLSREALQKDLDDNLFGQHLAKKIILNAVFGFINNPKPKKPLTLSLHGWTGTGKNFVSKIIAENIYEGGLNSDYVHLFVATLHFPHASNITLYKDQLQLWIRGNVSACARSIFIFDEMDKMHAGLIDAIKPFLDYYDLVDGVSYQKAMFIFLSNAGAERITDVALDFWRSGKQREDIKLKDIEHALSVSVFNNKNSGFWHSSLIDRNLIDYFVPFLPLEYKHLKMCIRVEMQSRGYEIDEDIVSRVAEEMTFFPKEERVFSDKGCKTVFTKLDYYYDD
Assay [9] shares this target. Briefly: small-molecule binders of mutant TOR1A in lysate, primary screen, cell lysate, small-molecule microarray, COS7 lysate, 635/667 nm fluorescence (AID 1150).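 Further: score pools 667 nm emission and signal to noise measuring lysate protein binding.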 Conditions: COS7 hTOR1A mutant lysate, 635 nm fluorescence, higher = more signal.
The test system of assay [10] is Sonic hedgehog protein (Shh). In words: small-molecule binders of Shh protein, primary screen, biochemical, small-molecule microarray, 635/667 nm fluorescence (AID 1151).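 Further: Shh protein binding to compounds spotted on small-molecule microarray slides; score combines spot fluorescence intensity with signal-to-noise across triplicate slides.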 Conditions: small-molecule microarray binding, 635 nm fluorescence; higher = more signal.
The nature of assay [11]: E. coli DRC41 culture turbidity changes, primary screen, E. coli filamentation inducer project, strain DRC41, OD650, 48 h (AID 1152).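 Further: E. coli MC1000 strain DRC41 lacking acrAB efflux pump and sulA.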 Conditions: E. coli DRC41 (acrAB sulA), higher = more signal, called active from +8 up or from −8 down.
The nature of assay [12]: small-molecule binders of probe aLefty1, primary screen, biochemical, small-molecule microarray, 635/667 nm fluorescence (AID 1153).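 Further: score merges spot fluorescence with signal-to-noise ratio from the scanned slide images.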 Conditions: higher = more signal.
Assay [13] is described as follows: PSAC antagonists in infected red cells, primary screen, cell-based, P. falciparum Indochina, OD700, 1 h (AID 1154). The settings on record: P. falciparum Indochina infected RBC osmotic lysis, higher = more signal, called active from +8 up or from −8 down.
A short description of assay [14]: PSAC antagonists in infected red cells, primary screen, cell-based, P. falciparum Indochina, OD700, 2 h (AID 1155).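 Further: lysis reports solute entry through the parasite surface anion channel PSAC; channel blockers reduce lysis of infected cells.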 Conditions: P. falciparum Indochina infected erythrocytes, osmotic lysis OD700; higher = more signal, called active from +8 up or from −8 down.
Assay [15] can be described thus: osmotic lysis modulators in infected erythrocytes, primary screen, PSAC antagonist project, cell-based, P. falciparum Indochina, OD700, 3 h (AID 1156). Conditions: higher = more signal, called active from +8 up or from −8 down.
A short description of assay [16]: PSAC antagonists in infected red cells, primary screen, cell-based, P. falciparum Indochina, OD700, 18 h (AID 1157). Conditions: P. falciparum Indochina infected erythrocytes, osmotic lysis OD700, 18 h; higher = more signal, called active from +8 up or from −8 down.
Assay [17] is described as follows: modulators of S6 phosphorylation in cells, primary screen, cell-based, A549, cytoblot, luminescence, serum-stimulated (AID 1158).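 Further: serum-stimulated A549 lung adenocarcinoma cells; signal is phosphorylated S6 detected by cytoblot immunostaining with HRP secondary.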 Conditions: A549 phospho-S6 cytoblot, 5 h, higher = more signal.
Assay [18] deals with NADPH oxidase 2 (Homo sapiens) (UniProt P04839). Briefly: NOX2-dependent H2O2 signal modulators, primary screen, NOX inhibitor project, cell-based, HEK293-NOX2, PMA-stimulated, Amplex Red fluorescence (AID 1159). Further: test concentration not given here. Conditions: 45 min, higher = more signal, called active from +8 up or from −8 down.
NADPH oxidase 2 (Homo sapiens), sequence (P04839 whole entry, looked up): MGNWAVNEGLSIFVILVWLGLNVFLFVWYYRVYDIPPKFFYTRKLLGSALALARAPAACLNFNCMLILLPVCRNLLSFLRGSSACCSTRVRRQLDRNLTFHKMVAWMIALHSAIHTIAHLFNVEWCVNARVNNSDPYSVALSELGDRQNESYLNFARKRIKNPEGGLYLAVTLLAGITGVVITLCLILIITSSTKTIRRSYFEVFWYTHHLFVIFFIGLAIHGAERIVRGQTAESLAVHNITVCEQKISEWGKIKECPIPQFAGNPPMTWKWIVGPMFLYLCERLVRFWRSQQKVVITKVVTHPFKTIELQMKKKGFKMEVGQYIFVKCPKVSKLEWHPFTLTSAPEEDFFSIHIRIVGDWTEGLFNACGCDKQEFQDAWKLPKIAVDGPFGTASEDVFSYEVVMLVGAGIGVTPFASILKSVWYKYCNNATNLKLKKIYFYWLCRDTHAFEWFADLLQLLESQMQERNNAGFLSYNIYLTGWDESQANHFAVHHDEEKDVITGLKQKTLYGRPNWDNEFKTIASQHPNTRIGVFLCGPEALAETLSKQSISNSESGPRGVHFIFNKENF
For assay [19], the target named is NADPH oxidase 4 (Homo sapiens) (UniProt Q9NPH5). Briefly: NOX4-dependent H2O2 signal modulators, primary screen, NOX inhibitor project, cell-based, HEK293-NOX4, tetracycline-induced, Amplex Red fluorescence (AID 1160). The settings on record: 45 min, higher = more signal, called active from +8 up or from −8 down.
NADPH oxidase 4 (Homo sapiens), sequence (Q9NPH5 whole entry, looked up): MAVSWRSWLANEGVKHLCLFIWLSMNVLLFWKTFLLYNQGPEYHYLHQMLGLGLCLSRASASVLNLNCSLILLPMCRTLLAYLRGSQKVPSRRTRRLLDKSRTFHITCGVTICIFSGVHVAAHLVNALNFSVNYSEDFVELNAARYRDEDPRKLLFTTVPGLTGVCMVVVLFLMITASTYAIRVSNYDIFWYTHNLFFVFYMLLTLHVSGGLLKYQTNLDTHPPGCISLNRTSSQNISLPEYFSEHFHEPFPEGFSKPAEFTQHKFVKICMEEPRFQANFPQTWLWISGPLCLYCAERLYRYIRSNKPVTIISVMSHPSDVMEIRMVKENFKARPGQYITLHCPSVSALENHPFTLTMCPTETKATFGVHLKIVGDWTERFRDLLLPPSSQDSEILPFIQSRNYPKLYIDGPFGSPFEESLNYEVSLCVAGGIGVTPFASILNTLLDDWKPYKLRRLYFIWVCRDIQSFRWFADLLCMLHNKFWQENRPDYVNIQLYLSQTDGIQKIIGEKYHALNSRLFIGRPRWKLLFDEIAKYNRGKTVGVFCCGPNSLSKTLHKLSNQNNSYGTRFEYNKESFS
In assay [20] the target is NADPH oxidase 5 (Homo sapiens) (UniProt Q96PH1). In words: NOX5-dependent H2O2 signal modulators, primary screen, NOX inhibitor project, cell-based, HEK293-NOX5, Amplex Red fluorescence (AID 1161). The settings on record: HEK293-NOX5, ionomycin, 45 min, higher = more signal.
NADPH oxidase 5 (Homo sapiens), sequence (Q96PH1 whole entry, looked up): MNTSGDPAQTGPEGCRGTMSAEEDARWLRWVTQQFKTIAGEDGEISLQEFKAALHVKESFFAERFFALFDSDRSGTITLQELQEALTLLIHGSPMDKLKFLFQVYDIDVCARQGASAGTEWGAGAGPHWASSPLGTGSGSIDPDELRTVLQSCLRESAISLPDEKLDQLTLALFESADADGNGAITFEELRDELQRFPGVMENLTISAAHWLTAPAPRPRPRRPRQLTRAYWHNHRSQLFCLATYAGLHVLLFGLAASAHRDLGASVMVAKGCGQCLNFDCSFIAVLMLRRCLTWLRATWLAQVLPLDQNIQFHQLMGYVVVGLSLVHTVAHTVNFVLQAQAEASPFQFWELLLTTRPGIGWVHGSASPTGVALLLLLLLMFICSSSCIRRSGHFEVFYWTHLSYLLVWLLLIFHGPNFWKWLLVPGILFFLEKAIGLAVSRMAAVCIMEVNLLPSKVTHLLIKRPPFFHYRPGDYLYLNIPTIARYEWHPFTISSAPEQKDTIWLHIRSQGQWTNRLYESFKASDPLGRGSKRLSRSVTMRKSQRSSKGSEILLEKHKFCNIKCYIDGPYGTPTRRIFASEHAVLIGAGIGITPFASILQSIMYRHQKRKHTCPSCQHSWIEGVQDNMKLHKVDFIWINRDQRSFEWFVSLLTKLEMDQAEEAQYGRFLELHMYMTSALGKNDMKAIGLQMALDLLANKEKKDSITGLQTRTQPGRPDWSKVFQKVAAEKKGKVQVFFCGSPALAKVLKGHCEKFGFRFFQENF

Streptavidin (Streptomyces avidinii), sequence (P22629 whole entry, looked up): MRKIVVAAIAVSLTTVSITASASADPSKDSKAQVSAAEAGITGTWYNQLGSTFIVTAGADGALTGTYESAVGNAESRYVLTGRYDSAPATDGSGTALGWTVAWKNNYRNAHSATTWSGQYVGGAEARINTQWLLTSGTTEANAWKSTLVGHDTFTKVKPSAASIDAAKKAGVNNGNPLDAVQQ

In the case of `COC(=O)[C@@]1(Cc2ccc(OC)cc2)[C@H]2c3cc(C(=O)N(C)C)n(Cc4ccc(OC(F)(F)F)cc4)c3C[C@H]2CN1C(=O)c1ccccc1`, the composite z-score was -0.223 in [1]; 0.539 in [6]; 0.185 in assay [7]; -0.178 with Torsin-1A (Homo sapiens) [8]; 0.555 with Torsin-1A (Homo sapiens) [9]; -0.955 in assay [10]. Besides, the composite z-score in [12] was 0.407. Also, the z-score in [2] is -2.6 (inactive); in assay [3] it was 0.043 (inactive); in [4], 4.4 (inactive); in assay [5], 74 (active); in assay [11] it was -1.81 (inactive); in assay [13], 0.404 (inactive). Further, the z-score is 0.542 (inactive) in [14]; 0.219 (inactive) in assay [15]; 0.569 (inactive) in [16]; -1.19 in assay [17]; 0.262 (inactive) in [18]; -0.787 (inactive) in assay [19]. In addition, in assay [20], the z-score was -0.499.

Take `CC1CC/C=C\[C@H]2OC34C=CCN(c5ccc(Cl)cc5)C(=O)[C@H]3N(C(C)CO)C(=O)[C@]4(C)C2C(=O)O1` (stereo not given in full): the composite z-score in [1] was -0.304; in assay [6], -0.367; in [7], -0.401; in the assay with Torsin-1A (Homo sapiens) [8] it was -0.979; in the assay with Torsin-1A (Homo sapiens) [9] it was -1.5; in assay [10] it was -0.374. Moreover, the composite z-score in [12] is -0.284. For the same compound, the z-score is 0.0276 (inactive) in assay [2]; 0.2 (inactive) in assay [3]; -0.0859 (inactive) in assay [4]; 0.325 (inactive) in assay [5]; 0.346 (inactive) in assay [11]; 0.685 (inactive) in [13]. Further, the z-score in assay [14] was 0.67 (inactive); in [15], 0.335 (inactive); in assay [16] it was 0.281 (inactive); in [17], 0.116; in assay [18], 0.889 (inactive); in [19], -0.383 (inactive). This compound yielded a z-score in [20] of 1.17.

As to `COc1ccc([Si](C)(C)[C@@H]2[C@@H](CC(=O)N3Cc4ccccc4C[C@H]3CO)O[C@]3(C(=O)N(Cc4ccc(N5C(=O)c6cccc7cccc5c67)cc4)c4ccccc43)[C@H]2C)cc1`, the composite z-score in [1] turned out to be 0.453; in assay [6] it was 0.29; in assay [7], 0.0319; with Torsin-1A (Homo sapiens) [8], 0.645; in the assay with Torsin-1A (Homo sapiens) [9], 0.592; in assay [10], 1.69. Also, in [12], the composite z-score stood at 0.0391. The z-score is -2.28 (inactive) in assay [2]; -0.334 (inactive) in assay [3]; 2.34 (inactive) in assay [4]; 0.972 (inactive) in [5]; -0.967 (inactive) in assay [11]; 3.62 (inactive) in [13]. The z-score in [14] is 1.49 (inactive); in [15], -0.149 (inactive); in [16] it was 0.694 (inactive); in [17], -0.297; in assay [18], 0.878 (inactive); in assay [19], 0.929 (inactive). The compound also gave a z-score in assay [20] of 2.03.

Consider `CC(=O)N1CC2(CC2)CC1c1ccccc1` (stereo not given), for which the composite z-score is 0.898 in assay [1]; 0.547 in [6]; 0.507 in assay [7]; 0.192 with Torsin-1A (Homo sapiens) [8]; 0.421 with Torsin-1A (Homo sapiens) [9]; -0.515 in assay [10]. In [12], this compound returned a composite z-score of 0.433. Further, the z-score in [2] is -0.283 (inactive); in assay [3], 0.108 (inactive); in assay [4], 0.397 (inactive); in assay [5], -0.366 (inactive); in assay [11] it was -1.35 (inactive); in assay [13], -0.0747 (inactive). Moreover, the z-score is 0.635 (inactive) in assay [14]; 0.539 (inactive) in assay [15]; 0.715 (inactive) in [16]; -0.0482 in assay [17]; -0.328 (inactive) in [18]; -1.08 (inactive) in assay [19]. Besides, in [20], the z-score is -2.74.

On to `O=C1[C@H]2C=C(I)[C@H](C[C@@H]2OCCOCCO)[C@@]12CO2`, for which the composite z-score in [1] was 0.0712; in assay [6], 1.08; in assay [7] it was -0.106; with Torsin-1A (Homo sapiens) [8] it was 0.48; with Torsin-1A (Homo sapiens) [9] it was -0.0946; in assay [10], 0.719. For the same compound, in [12], the composite z-score is -0.371. Further, the z-score is 1.05 (inactive) in [2]; -0.0471 (inactive) in assay [3]; 1.67 (inactive) in [4]; 0.839 (inactive) in [5]; -0.878 (inactive) in assay [11]; -0.0899 (inactive) in assay [13]. The z-score was -0.122 (inactive) in [14]; -0.321 (inactive) in assay [15]; -0.235 (inactive) in assay [16]; 0.0332 in [17]; 0.578 (inactive) in [18]; 0.373 (inactive) in [19]. For the same compound, the z-score in assay [20] is -0.151.
